This is one part of a sample in which hits are shown more often than they occur.
RmlCD inh mix = RmlC and RmlD coupled enzyme inhibitors, primary screen, biochemical, 384-well, compound mixtures, retest | RmlC/RmlD coupled enzyme inhibition, 384-well mixture HTS | inhibition, % at 5.5 µM | 0.39% of 110,000 active; in the data active = inhibition above about 30%, passing the limit was not always enough
HIV RNase H inh = HIV-1 RT RNase H inhibitors, primary screen, biochemical, fluorescence; Gag-Pol polyprotein (Human immunodeficiency virus type 1 group M subtype B (isolate …; RT-RNase H RNA/DNA duplex cleavage; inhibition, % at 10 µM; 1.9% of 65,000 active; AID 565, 2006; in the data active = inhibition above about 50%
RmlCD fluor art = counter-screen for RmlC/RmlD inhibitors: fluorescence artifact, dose response, artefact control, biochemical. shares compounds with RmlCD inh mix. RmlC/RmlD assay fluorescence artifact counter-screen. calls only. 96% of 360 active. AID 1696, 2009; call rule not given here;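 note: compound alone with no enzyme and no substrates present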
Large screens that a line does not name were inactive (follow-up assays come after a bar, where shown).

COc1cc(C(CCN2CCCCC2)c2c(OC)cc(OC)c3c(C)cc(=O)oc23)cc(OC)c1OC (centres undefined)	none (no result: HIV RNase H inh)
CN1C(C(=O)NCc2ccccc2)CC2Cn3c(nc4cc5ccccc5cc43)C21 (centres undefined)	none (no result: HIV RNase H inh)
Cc1[nH]n(-c2ccccc2)c(=O)c1C=Nc1cnc2ccccc2c1	RmlCD inh mix 44 (no result: HIV RNase H inh) | RmlCD fluor art active
CCC(CC)C(=O)Nc1cccc(C(=O)Nc2ccc(S(=O)(=O)Nc3ccc(C)cc3)cc2)c1	none (no result: HIV RNase H inh)
Cc1csc(NC(=O)c2cc3c(s2)-c2ccccc2OC3)n1	none
COc1ccc(C(=O)NC(=S)NC(C)(C)C)cc1Br	none (no result: HIV RNase H inh)
O=C(Nc1ccc2c(c1)OCCO2)C1CCCN(S(=O)(=O)c2cccnc2)C1 (centres undefined)	none
C=CC[C@]12C[C@@H](OC)C(=O)C=C1O[C@@H](c1ccc(OC)c(OC)c1)[C@H]2C	none (no result: HIV RNase H inh)
OCCn1c(CSc2nc3ccccc3n2CCO)nc2ccccc21	none
COc1ccc(N2CCN(Cc3cc(=O)oc4cc(C)c(Cl)cc34)CC2)cc1	none
CCCOC(=O)c1c(N)sc2c1CCC2	none
COc1ccc(C(=O)CC(Nc2ccc([N+](=O)[O-])cc2)c2ccc(Cl)cc2)cc1 (centres undefined)	none (no result: HIV RNase H inh)
CCOC(=O)CN1C=C(c2ccc3ccccc3n2)C(C[N+](=O)[O-])c2ccccc21 (centres undefined)	RmlCD inh mix 47 (no result: HIV RNase H inh) | RmlCD fluor art active
Cc1c(CCC(=O)O)c(=O)oc2cc3occ(-c4ccc(F)cc4)c3cc12	none
Cc1ccc(-n2c(O)c(C=Nc3ccccc3N)c(=O)[nH]c2=O)cc1C	none
Cc1cc(-c2nc3ncccc3o2)ccc1N	RmlCD inh mix 69 | RmlCD fluor art active
O=c1oc2c(CN3CCCCC3)c(O)ccc2c2c1CCCC2	RmlCD inh mix 96 (no result: HIV RNase H inh) | RmlCD fluor art active
COC(=O)c1nn(-c2ccc3c(c2)CCN3C(C)=O)cc1O	RmlCD inh mix 41 (no result: HIV RNase H inh) | RmlCD fluor art active
CCN(CC)c1ccc(CC2C(=O)N(C)C(=O)N(C)C2=O)cc1	none (no result: RmlCD inh mix)
CCC(C)C(=O)Nc1cc(C(=O)OC)cc(C(=O)OC)c1 (centres undefined)	none
O=C(Nc1ccc(Cl)c(Cl)c1)N(CCCN1CCOCC1)Cc1cccs1	none (no result: HIV RNase H inh)
CN(C)CCNc1oc(-c2ccccc2F)nc1C#N	RmlCD inh mix 46 | RmlCD fluor art active
CCn1c2ccccc2c2nnc(SCCCn3c(=O)[nH]c4ccccc43)nc21	RmlCD inh mix 82 | RmlCD fluor art inactive
CCOC(=O)c1c(NC(C)=O)sc2c1CCC(C=NCCCN(CC)CC)=C2Sc1ccccc1	none (no result: HIV RNase H inh)
O=C(c1cccn2c(=O)c3ccccc3nc12)N1CCN(Cc2ccc3c(c2)OCO3)CC1	none
Cc1cc(NC(=O)Cn2c(C)nc3ccccc3c2=O)ccc1Br	none (no result: HIV RNase H inh)
O=C(Nc1nc2ccccc2n1Cc1ccccc1)c1ccco1	none
Cn1c(=O)n(-c2cccc(Cl)c2)c(=O)n1C	none
CC(C)OC(=O)CC(=O)CSc1nc2c(cc1C#N)CCCC2	RmlCD inh mix 58.6 | RmlCD fluor art active
CCOc1ccc(C2=Nn3c(nnc3-c3ccccc3OC)SC2)cc1	none
Cc1c(O)c(CN2CCCCC2)cc2c3c(c(=O)oc12)CCC3	RmlCD inh mix 91 | RmlCD fluor art active
Cc1cc(=O)oc2c(CN(CC(C)C)CC(C)C)c(O)ccc12	RmlCD inh mix 104.9 (no result: HIV RNase H inh) | RmlCD fluor art active
CC(C)COc1ccc(CSCCNC(=S)Nc2ccccc2)cc1	none (no result: HIV RNase H inh)
O=C1CC2(CCCC2)Oc2ccc(F)cc21	none (no result: HIV RNase H inh)
CCOC(=O)c1ccccc1NC1CC(=O)N(c2ccccc2C)C1=O (centres undefined)	none
CCOC(=O)CC(=O)CSc1nc(CC)c(C)cc1C#N	none (no result: RmlCD inh mix, HIV RNase H inh) | RmlCD fluor art active
O=C(NCC1CCCO1)c1cc(-c2ccco2)nc2ccccc12 (centres undefined)	RmlCD inh mix 53 | RmlCD fluor art active
CCOC(=O)CC(=O)CSc1nc2c(cc1C#N)CCCCCC2	RmlCD inh mix 63.5 | RmlCD fluor art active
Cc1nnc(NC(=O)c2c(-c3ccccc3)noc2C)s1	none (no result: HIV RNase H inh)
CCOC(=O)CC(=O)CSc1nc2c(cc1C#N)CCCCC2	none
COC(=O)CC(=O)CSc1nc(C)cc(C)c1C#N	RmlCD inh mix 120.8 | RmlCD fluor art active
CCOC(=O)Cn1nc(-c2ccc(F)cc2)oc1=O	none (no result: HIV RNase H inh)
CC1(C)Cc2ccccc2-c2nc(NCCO)n(-c3ccccc3)c(=O)c21	RmlCD inh mix 51 | RmlCD fluor art active
O=S(=O)(Nc1ccc2nc(-c3ccc(Br)o3)[nH]c2c1)c1ccccc1	none
O=C(NC1CC1)C1=C[C@@H](C2CCCCC2)C[C@@H](OCCCCO)O1	none (no result: HIV RNase H inh)
CC1=C(C#N)C(c2cccnc2)C2=C(CC(C)(C)CC2=O)N1 (centres undefined)	RmlCD inh mix 59 | RmlCD fluor art active
Cc1ccc(-c2nnn(CC(=O)NCc3ccccc3)n2)c(-n2cnnn2)c1	none
Cc1ccc2nc(-c3ccc(NC(=S)NCCC(C)C)cc3)sc2c1	RmlCD inh mix 129.7 (no result: HIV RNase H inh) | RmlCD fluor art active
Cc1cc(C)c(C#N)c(SCC(=O)C(C)(C)C)n1	none (no result: HIV RNase H inh)
Cc1n[nH]c(C)c1S(=O)(=O)N(CC(=O)Nc1ccc2c(c1)OCCO2)c1ccc(C(C)C)cc1	none
CC(C)OC(=O)CC(=O)CSc1nc2c(cc1C#N)CCCCC2	RmlCD inh mix active (no result: HIV RNase H inh) | RmlCD fluor art active
N#CCC(=O)Nc1sc2c(c1C(N)=O)CCCC2	none
CCOC(=O)CC(=O)CSc1nc(-c2cccnc2)cc(C)c1C#N	none
CCn1c(N)c(C(=O)NCC2CCCO2)sc1=S (centres undefined)	none
Cc1nccc2[nH]c(=O)c(C(=O)NC3CCN(Cc4ccccc4)CC3)cc12	none (no result: RmlCD inh mix)
CCCn1nnc(NC(=S)NC(=O)CC)n1	none (no result: HIV RNase H inh)
O=C(NCC(c1ccc(F)cc1)N1CCOCC1)c1ccc(Br)o1 (centres undefined)	none
COc1ccc2cc3cc(C(=O)Nc4cc(OC)c(OC)c(OC)c4)oc3nc2c1	none (no result: HIV RNase H inh)
Cc1c(CCC(=O)O)c(=O)oc2cc(O)ccc12	RmlCD inh mix 128 | RmlCD fluor art active
NC(=O)c1c(NC(=O)CN2CCCC2)sc2c1CCCC2	none
CCOC(=O)CC(=O)CSc1nc(-c2cccnc2)ccc1C#N	none (no result: RmlCD inh mix) | RmlCD fluor art active
CCc1nnc(NC(=O)CSc2nc3c(cc2C#N)CCC3)s1	RmlCD inh mix 56.0 | RmlCD fluor art active
CN(C)S(=O)(=O)c1ccc(S(=O)(=O)Nc2ccc3c(c2)oc2ccccc23)cc1	none
O=c1c2cc(N3CCOCC3)ccc2[nH]c(=S)n1Cc1ccc(Cl)cc1	none (no result: HIV RNase H inh)
CCOc1ccc(NC(=O)c2cc3cc4ccc(OC)cc4nc3o2)cc1	RmlCD inh mix 105 (no result: HIV RNase H inh) | RmlCD fluor art active
CC(C)OC(=O)CC(=O)CSc1nc2c(cc1C#N)CCCCCC2	RmlCD inh mix active (no result: HIV RNase H inh) | RmlCD fluor art active
Nc1cc(-c2nc3ncccc3o2)ccc1Cl	none (no result: HIV RNase H inh)
CCOC(=O)CC(=O)CSc1nc(C)cc(C)c1C#N	RmlCD inh mix 110 (no result: HIV RNase H inh) | RmlCD fluor art active
CCn1c(N2CCN(C(=S)NCCc3ccccc3)CC2)nc2ccccc21	none (no result: HIV RNase H inh)

High-throughput results deposited in PubChem by several laboratories.
